Experimental data taken from the supplement of paper PMC7724964.
± gives the standard deviation of the averaged measurements.

Target: T1, TSG101 1-145 UEV (domain begin residue: 1, domain end residue: 145), Q99816
T1 chain: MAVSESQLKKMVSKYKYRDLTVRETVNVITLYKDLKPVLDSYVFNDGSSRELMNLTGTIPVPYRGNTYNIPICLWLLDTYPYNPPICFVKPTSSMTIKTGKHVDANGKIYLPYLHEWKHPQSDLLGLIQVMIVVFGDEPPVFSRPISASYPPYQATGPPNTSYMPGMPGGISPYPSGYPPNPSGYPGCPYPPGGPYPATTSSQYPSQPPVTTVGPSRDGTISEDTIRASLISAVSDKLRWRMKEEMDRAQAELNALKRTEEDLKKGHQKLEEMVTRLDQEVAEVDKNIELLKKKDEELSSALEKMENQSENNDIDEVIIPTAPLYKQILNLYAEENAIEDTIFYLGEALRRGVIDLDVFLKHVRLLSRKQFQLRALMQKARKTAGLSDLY
Test: phage ELISA signal ratio (GST-PRM binding over GST background); higher = stronger binding of peptide-phage to the PRM
In short: (§1)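 An M13 phage library with randomized hexadecapeptides on the gene-8 major coat protein, each peptide lacking cysteine and flanked by glycine, was selected for five rounds against human peptide recognition domains fused to the C-terminus of glutathione S-transferase (GST) and expressed in 96-well plates. Approximately 48 clones from rounds 4 and 5 went to phage ELISA. The reported value is the ELISA signal on the GST-domain fusion over the signal on GST alone, and positive clones were sequenced.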

Row | Binder | phage ELISA signal ratio
1 | YLWFSPAPSAPIWQWV | 5.56
2 | TDFTYAHAYNPHFIVS | 5.82
3 | VSDLWWNPTWSSQETI | 9.75
4 | GPLHPTAPVWENMLKY | 15.7
5 | NFNYPEQMYSYNPHWI | 20.4 ± 0.54
6 | MQEAPYNPAWMEVPEL | 27.7
7 | YQPNMASAPEWVWESH | 29.4

target: U2AF2 372-475 RRM_1 (domain begin residue: 372, domain end residue: 475), P26368; test: as above
Sequence (P26368 whole entry): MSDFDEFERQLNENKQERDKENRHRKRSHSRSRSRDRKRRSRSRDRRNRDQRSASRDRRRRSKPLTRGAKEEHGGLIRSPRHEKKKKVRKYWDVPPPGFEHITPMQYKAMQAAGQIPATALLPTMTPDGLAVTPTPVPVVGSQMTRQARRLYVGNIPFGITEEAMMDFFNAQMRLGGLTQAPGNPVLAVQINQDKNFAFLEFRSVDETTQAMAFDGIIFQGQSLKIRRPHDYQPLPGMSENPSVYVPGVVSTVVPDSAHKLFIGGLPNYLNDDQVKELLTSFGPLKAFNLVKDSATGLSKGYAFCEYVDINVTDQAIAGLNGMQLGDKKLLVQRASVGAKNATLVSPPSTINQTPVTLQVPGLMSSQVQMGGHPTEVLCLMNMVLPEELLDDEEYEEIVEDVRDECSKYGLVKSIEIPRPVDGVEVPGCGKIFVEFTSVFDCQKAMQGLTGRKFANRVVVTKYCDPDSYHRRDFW
In short: as §1

Row | Binder | phage ELISA signal ratio
8 | FDKWEQRRSVPMGQVQ | 3.6
9 | FSRWEQRQMQSVGGAG | 6.45
10 | FDRWESRRQSIGLELS | 8.37

target: UBA52 1-76 Ubiquitin (domain begin residue: 1, domain end residue: 76), P62987; test: as above
In short: as §1

Row | Binder | phage ELISA signal ratio
11 | MTVVEWWTDAQIAEWM | 12.5
12 | EHMWDAQMWEWSWWDL | 15.1
13 | EMWVFTPAEWFQIYLN | 16.2
14 | DLHYDWSLEYWTSLLQ | 17.2

target: UBE2D2 1-147 UQ_con (domain begin residue: 1, domain end residue: 147), P62837; test: as above
Sequence (P62837 whole entry): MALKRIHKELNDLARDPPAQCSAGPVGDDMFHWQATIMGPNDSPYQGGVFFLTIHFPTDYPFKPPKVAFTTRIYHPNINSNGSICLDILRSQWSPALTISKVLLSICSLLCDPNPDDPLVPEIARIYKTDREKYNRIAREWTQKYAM
In short: as §1

Row | Binder | phage ELISA signal ratio
15 | WGHDWMMEWNTLQPMS | 4.08

target: UBE2V2 1-145 UQ_con (domain begin residue: 1, domain end residue: 145), Q15819; test: as above
Sequence (Q15819 whole entry): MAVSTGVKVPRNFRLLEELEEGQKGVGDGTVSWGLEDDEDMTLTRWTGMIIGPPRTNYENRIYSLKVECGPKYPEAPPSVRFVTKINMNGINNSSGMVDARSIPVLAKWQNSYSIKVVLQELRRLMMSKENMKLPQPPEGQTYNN
In short: as §1

Row | Binder | phage ELISA signal ratio
16 | FEHLEYSHPYLWEMYF | 5.45
17 | YIDYTFFEDGYYRVIE | 5.72
18 | SLEWWNDISHPYWWHQ | 6.28
19 | DRNAEMAIRQYFMYHE | 8.43
20 | QVGWWMELDHPFWWHQ | 8.59
21 | TNSMPQWAQSQLAMYR | 21.3

target: UBR5 2391-2453 PABP (domain begin residue: 2391, domain end residue: 2453), O95071; test: as above
Sequence (O95071 whole entry): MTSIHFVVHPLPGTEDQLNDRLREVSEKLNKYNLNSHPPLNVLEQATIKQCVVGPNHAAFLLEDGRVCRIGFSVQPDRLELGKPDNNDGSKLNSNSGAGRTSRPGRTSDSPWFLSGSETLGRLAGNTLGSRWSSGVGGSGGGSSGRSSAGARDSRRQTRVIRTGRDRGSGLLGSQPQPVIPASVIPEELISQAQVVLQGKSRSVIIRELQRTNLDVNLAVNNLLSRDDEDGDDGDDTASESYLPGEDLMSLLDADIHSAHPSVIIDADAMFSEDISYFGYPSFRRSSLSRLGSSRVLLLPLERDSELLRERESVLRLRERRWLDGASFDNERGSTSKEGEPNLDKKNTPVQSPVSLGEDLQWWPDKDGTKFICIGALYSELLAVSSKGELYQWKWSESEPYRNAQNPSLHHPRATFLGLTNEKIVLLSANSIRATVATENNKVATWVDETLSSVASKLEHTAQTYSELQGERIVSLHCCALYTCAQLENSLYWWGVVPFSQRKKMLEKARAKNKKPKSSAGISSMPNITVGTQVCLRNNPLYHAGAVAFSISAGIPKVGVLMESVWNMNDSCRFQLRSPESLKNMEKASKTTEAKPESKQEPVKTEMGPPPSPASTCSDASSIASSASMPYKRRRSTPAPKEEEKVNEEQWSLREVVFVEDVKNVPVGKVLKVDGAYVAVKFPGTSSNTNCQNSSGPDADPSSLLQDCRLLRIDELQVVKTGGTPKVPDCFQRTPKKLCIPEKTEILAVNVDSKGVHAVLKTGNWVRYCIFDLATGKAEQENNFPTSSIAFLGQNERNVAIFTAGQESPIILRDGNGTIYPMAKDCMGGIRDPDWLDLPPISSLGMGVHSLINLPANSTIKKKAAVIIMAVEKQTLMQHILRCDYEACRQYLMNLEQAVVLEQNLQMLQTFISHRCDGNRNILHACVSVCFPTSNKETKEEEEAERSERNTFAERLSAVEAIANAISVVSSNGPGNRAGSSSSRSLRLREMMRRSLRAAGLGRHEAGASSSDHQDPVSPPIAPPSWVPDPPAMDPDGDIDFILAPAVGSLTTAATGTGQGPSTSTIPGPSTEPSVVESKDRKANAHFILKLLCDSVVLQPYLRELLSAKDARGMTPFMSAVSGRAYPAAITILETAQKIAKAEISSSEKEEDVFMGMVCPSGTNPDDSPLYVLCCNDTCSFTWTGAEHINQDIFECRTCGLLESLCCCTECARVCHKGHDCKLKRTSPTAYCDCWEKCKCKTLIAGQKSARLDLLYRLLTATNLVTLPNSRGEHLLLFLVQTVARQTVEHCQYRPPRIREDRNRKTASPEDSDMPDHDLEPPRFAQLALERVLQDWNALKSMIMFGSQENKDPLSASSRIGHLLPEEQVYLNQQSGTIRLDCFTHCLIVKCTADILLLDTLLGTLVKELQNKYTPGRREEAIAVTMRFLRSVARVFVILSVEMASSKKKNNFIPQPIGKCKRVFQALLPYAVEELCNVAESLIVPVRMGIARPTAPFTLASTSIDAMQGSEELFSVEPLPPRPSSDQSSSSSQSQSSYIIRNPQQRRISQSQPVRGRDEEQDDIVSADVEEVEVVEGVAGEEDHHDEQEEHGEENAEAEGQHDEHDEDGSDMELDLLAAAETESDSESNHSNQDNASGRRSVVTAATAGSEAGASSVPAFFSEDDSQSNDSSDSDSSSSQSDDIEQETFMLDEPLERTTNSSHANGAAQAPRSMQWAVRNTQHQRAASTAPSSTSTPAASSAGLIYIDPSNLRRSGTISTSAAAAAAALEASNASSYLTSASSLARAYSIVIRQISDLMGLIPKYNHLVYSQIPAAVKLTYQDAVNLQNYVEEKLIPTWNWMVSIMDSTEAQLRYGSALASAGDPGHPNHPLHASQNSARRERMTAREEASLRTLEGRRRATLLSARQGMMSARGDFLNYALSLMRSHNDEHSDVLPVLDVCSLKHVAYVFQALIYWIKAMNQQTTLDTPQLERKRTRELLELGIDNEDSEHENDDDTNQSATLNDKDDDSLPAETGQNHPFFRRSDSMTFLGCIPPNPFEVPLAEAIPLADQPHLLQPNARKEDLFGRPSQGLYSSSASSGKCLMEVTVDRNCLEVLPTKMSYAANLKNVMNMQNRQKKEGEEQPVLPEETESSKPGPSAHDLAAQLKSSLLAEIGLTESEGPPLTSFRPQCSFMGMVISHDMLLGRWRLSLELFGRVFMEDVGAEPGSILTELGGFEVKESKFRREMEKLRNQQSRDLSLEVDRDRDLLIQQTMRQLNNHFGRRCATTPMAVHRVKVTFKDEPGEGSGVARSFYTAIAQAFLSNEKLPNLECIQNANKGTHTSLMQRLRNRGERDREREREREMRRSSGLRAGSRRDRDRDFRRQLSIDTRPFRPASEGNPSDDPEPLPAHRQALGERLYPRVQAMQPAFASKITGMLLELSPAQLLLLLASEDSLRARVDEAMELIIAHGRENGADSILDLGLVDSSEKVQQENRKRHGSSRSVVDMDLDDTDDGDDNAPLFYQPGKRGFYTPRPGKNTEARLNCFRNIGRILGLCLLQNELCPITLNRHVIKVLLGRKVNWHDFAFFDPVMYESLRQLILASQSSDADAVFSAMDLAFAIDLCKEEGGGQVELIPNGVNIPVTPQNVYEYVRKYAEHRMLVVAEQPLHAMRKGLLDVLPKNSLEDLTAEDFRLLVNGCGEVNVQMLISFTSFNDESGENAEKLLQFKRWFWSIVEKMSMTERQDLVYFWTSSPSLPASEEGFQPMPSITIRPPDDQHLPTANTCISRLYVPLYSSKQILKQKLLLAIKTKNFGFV
In short: as §1

Row | Binder | phage ELISA signal ratio
22 | MNIDAREWSPASWEVH | 3.6
23 | SKELSVNAIPFDPHWY | 4.24
24 | VMTLSPHATPYYPQMQ | 5.69
25 | LSVAAPMFVPNNAVVS | 5.76
26 | TGVEMMSYKAKPFYPE | 7.69
27 | EWGSGWLNFQAAEFIV | 8.2
28 | SQLSIMSLEAAPFTWE | 10.5
29 | EWQWHNSVDWVPHKAT | 12.4
30 | LSYESAPWWPHMPAEF | 13.2
31 | EFLNVMAPSWVDITEW | 16.9
32 | YGMSIDASSFVPYEFW | 17.8
33 | AWSMLDIANIKPWNPM | 18.4
34 | QMNVQAQEWWPAHMTF | 18.6
35 | NNQVMNVNATPYYWPT | 19.4
36 | EALNIFSPMWEPQYVV | 19.5
37 | DDIWPVSAVHAQPFMV | 21.2
38 | ELSIWADAFQPHWHKV | 21.8
39 | KLDVFAVPFLSSQHEY | 22.6
40 | VLDINAQPFHQSGFNH | 25.7
41 | MDVAAQPWIPIVPPEG | 28.6
42 | ALSMSAEPFHPMVNYV | 30.1

Target: T2, UEVLD 1-145 UEV (domain begin residue: 1, domain end residue: 145), Q8IX04
T2 chain: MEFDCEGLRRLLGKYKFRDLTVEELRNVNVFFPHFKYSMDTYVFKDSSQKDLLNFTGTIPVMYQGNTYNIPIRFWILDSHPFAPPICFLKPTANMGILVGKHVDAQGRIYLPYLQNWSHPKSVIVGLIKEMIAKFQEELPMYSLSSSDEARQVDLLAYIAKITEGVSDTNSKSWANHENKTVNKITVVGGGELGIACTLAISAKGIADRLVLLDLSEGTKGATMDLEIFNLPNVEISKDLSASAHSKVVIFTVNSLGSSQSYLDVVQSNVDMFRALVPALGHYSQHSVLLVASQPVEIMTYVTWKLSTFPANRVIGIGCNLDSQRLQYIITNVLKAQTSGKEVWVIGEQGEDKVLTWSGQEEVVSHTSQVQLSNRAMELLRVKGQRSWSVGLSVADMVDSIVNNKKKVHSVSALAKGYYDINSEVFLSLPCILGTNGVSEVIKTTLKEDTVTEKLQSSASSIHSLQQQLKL
Test: as above
In short: as §1

Row | Binder | phage ELISA signal ratio
43 | LDWRMAPEWQWITHHL | 3.3
44 | MSQDWPWPDLSWFDEP | 7.15
45 | EFEWIDHFLGNMESGL | 8.99
46 | LGQQYQMWEYMASLYN | 11.4
47 | WRQDLETESLMQWFLW | 15.2
48 | EDHWWIASMWRDQAVQ | 18.1
49 | EQDQDLEYRMHMEKWW | 19.8
50 | FDWRETLWESSQWMIA | 22.7
51 | APFTLWESSMEALGEL | 23.3
52 | HQWQGDWDHEHIMMYW | 24.1
53 | ERFTLFQSSMDSILMF | 26
54 | VPWSENQEWQWIFEAV | 29.3

Target: T3, UQCRB 8-111 UCR_14kD (domain begin residue: 8, domain end residue: 111), P14927
T3 chain: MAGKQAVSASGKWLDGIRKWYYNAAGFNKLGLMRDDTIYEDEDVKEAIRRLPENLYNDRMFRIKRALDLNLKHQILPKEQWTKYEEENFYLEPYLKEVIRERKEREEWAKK
Test: as above
In short: as §1

Row | Binder | phage ELISA signal ratio
55 | FMDMWHWQQLEDYMFL | 4.85
56 | VLPDWMAQHAWEWTGH | 23.9

target: VASP 1-114 WH1 (domain begin residue: 1, domain end residue: 114), P50552; test: as above
Sequence (P50552 whole entry): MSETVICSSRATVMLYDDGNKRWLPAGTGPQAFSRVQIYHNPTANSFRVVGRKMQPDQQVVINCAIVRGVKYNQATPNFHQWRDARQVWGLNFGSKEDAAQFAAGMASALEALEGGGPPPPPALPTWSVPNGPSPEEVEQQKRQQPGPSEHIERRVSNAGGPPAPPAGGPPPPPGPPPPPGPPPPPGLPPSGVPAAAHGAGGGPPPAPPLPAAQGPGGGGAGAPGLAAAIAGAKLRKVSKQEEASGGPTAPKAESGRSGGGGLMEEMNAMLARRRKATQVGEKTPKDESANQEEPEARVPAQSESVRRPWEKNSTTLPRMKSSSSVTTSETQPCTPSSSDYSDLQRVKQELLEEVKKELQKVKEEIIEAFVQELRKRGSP
In short: as §1

Row | Binder | phage ELISA signal ratio
57 | IQDWPELPEVMMHWTL | 9.17
